In all, about 5,500 compounds went through this assay and about 2,000 (36%) were called active. Roughly 18% stayed inconclusive and do not appear here. Cut-off read from the data, not from the text of the source: active = normalized growth mostly below about 0.91 (no sharp cut-off); inconclusive = no clear call, values can overlap the other calls; inactive = mostly above about 0.92. This is one part of the list.
Assay: chemical genetic growth profiling, strain panel (AID 1159580);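 note: tested at 20 µM; growth read once vehicle control cultures reached saturation at 30 °C; 1 = growth at the plate median or of vehicle wells; lower values mean less growth of the strain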
Conditions: S. cerevisiae deletion strains, growth OD

Measured: normalized growth

O=C(NCC(c1ccccc1)c1c[nH]c2ccccc12)c1ccc(C(F)(F)F)cc1 (stereo not given)
active: locus YHR030C, strain SLT2, active compounds read low 0.807 | locus YLR113W, strain HOG1, active compounds read low 0.859
inactive: locus YAR019C, strain CDC15, active compounds read low 0.974 | locus YBL105C, strain PKC1, active compounds read low 0.98 | locus YBR135W, strain CKS1, active compounds read low 0.998 | locus YBR136W, strain MEC1, active compounds read low 0.986 | locus YBR160W, strain CDC28, active compounds read low 0.981 | locus YDL017W, strain CDC7, active compounds read low 0.985 | locus YDL028C, strain MPS1, active compounds read low 0.993 | locus YDL101C, strain DUN1, active compounds read low 0.985 | locus YDL108W, strain KIN28, active compounds read low 0.992 | locus YDL132W, strain cdc53, active compounds read low 0.992 | locus YDL214C, strain PRR2, active compounds read low 1.15 | locus YDR052C, strain DBF4, active compounds read low 0.993 | locus YDR054C, strain cdc34, active compounds read low 0.984 | locus YDR226W, strain ADK1, active compounds read low 0.971 | locus YDR477W, strain SNF1, active compounds read low 0.98 | locus YER123W, strain YCK3, active compounds read low 0.971 | locus YER133W, strain GLC7, active compounds read low 0.979 | locus YFL009W, strain cdc4, active compounds read low 1.04 | locus YFL029C, strain CAK1, active compounds read low 0.989 | locus YFR003C, strain YPI1, active compounds read low 1.01 | locus YFR019W, strain FAB1, active compounds read low 0.984 | locus YFR028C, strain CDC14, active compounds read low 0.979 | locus YGR040W, strain KSS1, active compounds read low 1 | locus YGR052W, strain FMP48, active compounds read low 1.02 | locus YGR092W, strain DBF2, active compounds read low 0.993 | locus YHR079C, strain IRE1, active compounds read low 0.981 | locus YHR082C, strain KSP1, active compounds read low 1.04 | locus YHR205W, strain SCH9, active compounds read low 1.01 | locus YIL147C, strain SLN1, active compounds read low 0.985 | locus YJL095W, strain BCK1, active compounds read low 0.996 | locus YJL128C, strain PBS2, active compounds read low 0.932 | locus YJL157C, strain FAR1, active compounds read low 0.989 | locus YJR016C, strain ILV3, active compounds read low 0.99 | locus YJR066W, strain TOR1 (second series), active compounds read low 0.97 | locus YJR066W, strain TOR1, active compounds read low 0.998 | locus YKL048C, strain ELM1, active compounds read low 1 | locus YKL067W, strain YNK1, active compounds read low 0.948 | locus YKL101W, strain HSL1, active compounds read low 0.969 | locus YKL193C, strain SDS22, active compounds read low 0.994 | locus YKL203C, strain TOR2, active compounds read low 1.08 | locus YLR133W, strain CKI1, active compounds read low 0.992 | locus YLR403W, strain SFP1, active compounds read low 0.985 | locus YML070W, strain DAK1, active compounds read low 0.979 | locus YMR001C, strain CDC5, active compounds read low 0.991 | locus YMR205C, strain PFK2 (second series), active compounds read low 0.981 | locus YMR277W, strain FCP1, active compounds read low 0.965 | locus YNL006W, strain LST8, active compounds read low 1.01 | locus YNL020C, strain ARK1, active compounds read low 0.982 | locus YNL161W, strain CBK1, active compounds read low 0.995 | locus YNL183C, strain NPR1, active compounds read low 1.02 | locus YNL207W, strain RIO2, active compounds read low 0.979 | locus YNL222W, strain SSU72, active compounds read low 0.986 | locus YNL307C, strain MCK1 (second series), active compounds read low 0.954 | locus YOL078W, strain AVO1, active compounds read low 0.99 | locus YOL136C, strain PFK27, active compounds read low 0.963 | locus YOR061W, strain CKA2, active compounds read low 0.995 | locus YOR119C, strain RIO1, active compounds read low 1.02 | locus YOR231W, strain MKK1, active compounds read low 1.02 | locus YOR329C, strain SCD5, active compounds read low 0.995 | locus YPL031C, strain PHO85, active compounds read low 0.993 | locus YPL153C, strain RAD53, active compounds read low 0.967 | locus YPL204W, strain HRR25, active compounds read low 0.96 | locus YPL209C, strain IPL1, active compounds read low 0.994 | locus YPL256C, strain CLN2, active compounds read low 0.909 | locus YPR025C, strain CCL1, active compounds read low 0.997 | locus YPR106W, strain ISR1, active compounds read low 0.976 | locus YPR111W, strain DBF20, active compounds read low 0.956 | strain NNK1, active compounds read low 0.988 | strain TSCII, active compounds read low 0.978

N[C@@H](Cc1c[nH]c2ccccc12)C(=O)O
inactive: locus YAL040C, strain CLN3, active compounds read low 1.02 | locus YCL061C, strain MRC1 (second series), active compounds read low 1 | locus YDR150W, strain NUM1, active compounds read low 1.01 | locus YDR363W, strain ESC2, active compounds read low 1.01 | locus YER002W, strain NOP16, active compounds read low 1.01 | locus YGR078C, strain PAC10, active compounds read low 1 | locus YGR229C, strain SMI1, active compounds read low 1.03 | locus YMR307W, strain GAS1, active compounds read low 0.991 | locus YNL128W, strain TEP1, active compounds read low 1 | locus YNL175C, strain NOP13, active compounds read low 0.997 | locus YNL197C, strain WHI3, active compounds read low 0.996 | locus YNL224C, strain SQS1, active compounds read low 1.01 | locus YOR083W, strain WHI5 (second series), active compounds read low 0.996 | locus YPL241C, strain CIN2, active compounds read low 1.01

— PubChem BioAssay AID1159580 (chemical genetic matrix, 2015)
